Reference: PubChem BioAssay
Active and inactive are the calls of the source.

What was measured:
[1] = compounds binding Alexa647 anti-His antibody – biochemical, small-molecule microarray, 635 nm fluorescence, artefact control for SMM control protein annotation, primary screen (AID 1128); conditions: higher = more signal;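 note: score merges feature fluorescence with signal-to-noise for each printed compound spot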
[2] = system: Human papillomavirus type 1a E7 protein (residues 1-88); experiment: HPV1a E7 small-molecule binders, primary screen, biochemical, small-molecule microarray, residues 1-88, 635 nm (AID 1129); conditions: small-molecule microarray binding, fluorescence 635 nm; higher = more signal
[3] = biological target: Focal adhesion kinase 1 (Homo sapiens) (UniProt Q05397); experiment: PTK2 protein binding on printed compound slides – biochemical, small-molecule microarray, 635/667 nm fluorescence, BSA, DTT, primary screen (AID 1130); conditions: 635 nm fluorescence, higher = more signal;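 note: composite of spot emission at 667 nm and signal to noise over triplicate slides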
[4] = system: Fibrinogen (Alexa647-labelled); experiment: Alexa647-fibrinogen binding to printed small molecules – biochemical, small-molecule microarray, 635/667 nm fluorescence, artefact control for SMM control-protein annotation, profiling panel (AID 1131); conditions: fibrinogen-A647 binding fluorescence, higher = more signal;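 note: z-score merges 667 nm fluorescence with per-spot signal-to-noise over triplicate slides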
[5] = biological target: Follistatin (Homo sapiens) (UniProt P19883); experiment: FST protein binding to printed compounds – biochemical, small-molecule microarray, 635/667 nm fluorescence, primary screen (AID 1132); conditions: 635 nm fluorescence, higher = more signal
[6] = biological target: Fibroblast growth factor 2 (Homo sapiens) (UniProt P09038); experiment: basic fibroblast growth factor binding to printed compounds – biochemical, small-molecule microarray, 635/667 nm fluorescence, primary screen (AID 1133); conditions: FGF2, fluorescence 635/667, higher = more signal
[7] = JC-1 mitochondrial potential readout, lung cancer cells – cell-based, A549, JC-1 fluorescence, basal, 24 h, 100 nL, profiling panel (AID 1138); conditions: higher = more signal;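 note: A549 lung adenocarcinoma cells under basal conditions with no added stimulus; test concentration not given here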
Lefty1 = Lefty1 protein binding to printed compounds – biochemical, small-molecule microarray, 635/667 nm fluorescence, primary screen (AID 1139); conditions: fluorescence 635/667, higher = more signal
[8] = system: wheat germ agglutinin (Triticum aestivum), Alexa647-labelled; experiment: Alexa647-WGA lectin binding to printed small molecules – biochemical, small-molecule microarray, 635/667 nm fluorescence, artefact control for SMM control-protein annotation, profiling panel (AID 1140); conditions: WGA-A647 binding, 635 nm fluorescence, higher = more signal;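 note: score merges 667 nm feature emission with signal to noise over triplicate slides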
[9] = biological target: Luciferin 4-monooxygenase (Photinus pyralis) (UniProt P08659); experiment: inhibition of purified Photinus pyralis luciferase – biochemical, luminescence, purified enzyme, 2006 set, primary screen (AID 1141); conditions: purified firefly luciferase, SteadyGlo luminescence, 30 min; higher = more signal, called active from +8 up or from −8 down;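 note: cell-free assay with purified firefly luciferase at 100 ng per well in PBS; test concentration not given here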
Luciferin 4-monooxygenase (Photinus pyralis), sequence (P08659 whole entry, looked up): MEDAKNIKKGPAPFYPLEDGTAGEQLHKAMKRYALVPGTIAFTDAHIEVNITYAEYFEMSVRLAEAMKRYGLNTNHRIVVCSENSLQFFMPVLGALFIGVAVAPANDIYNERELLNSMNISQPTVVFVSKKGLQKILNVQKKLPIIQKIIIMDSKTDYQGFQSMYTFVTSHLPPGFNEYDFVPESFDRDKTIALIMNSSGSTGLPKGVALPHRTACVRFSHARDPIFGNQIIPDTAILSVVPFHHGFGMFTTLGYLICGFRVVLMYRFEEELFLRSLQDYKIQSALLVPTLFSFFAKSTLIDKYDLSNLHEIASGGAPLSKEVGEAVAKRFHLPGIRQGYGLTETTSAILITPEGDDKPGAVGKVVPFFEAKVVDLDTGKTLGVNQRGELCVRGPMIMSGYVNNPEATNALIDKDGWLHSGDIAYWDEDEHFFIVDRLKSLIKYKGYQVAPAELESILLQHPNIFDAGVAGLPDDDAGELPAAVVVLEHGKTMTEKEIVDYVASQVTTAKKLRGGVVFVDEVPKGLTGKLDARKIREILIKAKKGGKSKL

Focal adhesion kinase 1 (Homo sapiens), sequence (Q05397 whole entry, looked up): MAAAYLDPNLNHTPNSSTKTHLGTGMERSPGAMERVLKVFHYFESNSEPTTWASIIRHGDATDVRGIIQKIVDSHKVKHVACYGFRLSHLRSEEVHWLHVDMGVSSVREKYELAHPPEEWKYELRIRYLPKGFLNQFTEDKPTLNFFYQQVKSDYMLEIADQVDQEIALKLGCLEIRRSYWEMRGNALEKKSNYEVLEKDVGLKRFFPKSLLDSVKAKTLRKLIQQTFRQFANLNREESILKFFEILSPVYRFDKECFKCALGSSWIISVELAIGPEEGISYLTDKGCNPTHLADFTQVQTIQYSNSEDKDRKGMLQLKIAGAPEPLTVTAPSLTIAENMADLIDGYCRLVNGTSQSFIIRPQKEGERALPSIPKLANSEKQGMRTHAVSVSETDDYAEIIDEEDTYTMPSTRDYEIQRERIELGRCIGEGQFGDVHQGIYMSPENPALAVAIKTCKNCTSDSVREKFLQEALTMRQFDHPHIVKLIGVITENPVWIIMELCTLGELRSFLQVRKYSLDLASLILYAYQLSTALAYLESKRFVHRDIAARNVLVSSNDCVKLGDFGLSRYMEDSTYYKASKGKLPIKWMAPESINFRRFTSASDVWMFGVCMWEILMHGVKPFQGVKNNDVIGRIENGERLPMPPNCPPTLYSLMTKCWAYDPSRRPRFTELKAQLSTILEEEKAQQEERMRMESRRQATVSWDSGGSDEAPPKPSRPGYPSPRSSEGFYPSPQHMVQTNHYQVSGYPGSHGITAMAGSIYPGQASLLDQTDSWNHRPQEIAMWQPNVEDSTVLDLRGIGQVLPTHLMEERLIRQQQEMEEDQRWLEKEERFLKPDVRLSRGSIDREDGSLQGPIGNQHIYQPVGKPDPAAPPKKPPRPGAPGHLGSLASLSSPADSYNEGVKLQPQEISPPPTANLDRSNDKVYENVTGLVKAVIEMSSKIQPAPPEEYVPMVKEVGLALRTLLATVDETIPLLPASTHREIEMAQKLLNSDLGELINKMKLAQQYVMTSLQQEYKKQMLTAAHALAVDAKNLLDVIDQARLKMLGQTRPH
Fibroblast growth factor 2 (Homo sapiens), sequence (P09038 whole entry, looked up): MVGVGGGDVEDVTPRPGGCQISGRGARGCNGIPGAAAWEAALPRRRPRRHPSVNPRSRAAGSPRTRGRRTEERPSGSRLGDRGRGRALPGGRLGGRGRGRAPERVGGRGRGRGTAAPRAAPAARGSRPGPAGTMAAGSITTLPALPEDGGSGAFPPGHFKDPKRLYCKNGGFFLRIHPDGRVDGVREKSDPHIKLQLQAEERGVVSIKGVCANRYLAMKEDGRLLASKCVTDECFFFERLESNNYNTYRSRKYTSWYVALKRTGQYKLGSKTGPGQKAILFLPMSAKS
Follistatin (Homo sapiens), sequence (P19883 whole entry, looked up): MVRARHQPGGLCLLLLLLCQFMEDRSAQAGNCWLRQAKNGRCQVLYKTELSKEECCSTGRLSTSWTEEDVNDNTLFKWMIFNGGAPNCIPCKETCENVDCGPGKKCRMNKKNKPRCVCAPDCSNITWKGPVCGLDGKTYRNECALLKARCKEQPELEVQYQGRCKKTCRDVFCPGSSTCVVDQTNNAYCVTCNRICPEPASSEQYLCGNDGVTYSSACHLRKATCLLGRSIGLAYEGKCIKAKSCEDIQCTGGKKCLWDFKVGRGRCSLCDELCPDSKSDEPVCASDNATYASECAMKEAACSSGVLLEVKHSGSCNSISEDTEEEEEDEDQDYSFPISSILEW

SMILES | composite z-score [1] | composite z-score [2] | composite z-score [3] | composite z-score [4] | composite z-score [5] | composite z-score [6] | z-score [7] | composite z-score (Lefty1) | composite z-score [8] | z-score [9]
O=C1c2ccccc2[C@](Cc2ccccc2I)(C(=O)NC2CC2)[C@H](c2ccc(CO)cc2)N1Cc1ccccc1C(F)(F)F | 0.0698 | 0.749 | -0.226 | 0.938 | 1.15 | 0.0532 | -0.254 | 1.26 | 1.15 | 0.0135 (inactive)
COc1ccc(C(=O)Nc2cccc(CN3C(=O)[C@@]4(O[C@@H](CC(=O)N(CCO)Cc5ccccc5)[C@H]([Si](C)(C)c5ccc(OC)cc5)[C@H]4C)c4ccccc43)c2)cc1 | 0.696 | 1.01 | 0.16 | 0.193 | 0.99 | 1.08 | -0.106 | 1.18 | 0.289 | -1.75 (inactive)
COCC(=C=CC[C@H](O)c1cccc(OCCO)c1)C[C@H](O)COCc1ccccc1 | 1.09 | 1.11 | 1.24 | -0.749 | 1.21 | 1.23 | -0.177 | 0.88 | -0.41 | -0.496 (inactive)
C=CCN1C(=O)[C@]2(O[C@H](CCO)[C@@H]([Si](C)(C)c3ccc(OC)cc3)[C@@H]2C)c2cc(NC(=O)c3ccc(OC)cc3)ccc21 | 1.17 | 0.668 | 0.241 | 0.318 | 1.36 | 1.21 | -1 | 1.03 | 0.286 | -0.772 (inactive)
CCOC(=O)C1=C[C@@H](C(C)(C)C)N(S(=O)(=O)c2ccc(C)cc2)[C@H]1c1ccccc1 | 0.761 | 1.16 | 0.329 | 0.706 | 1.11 | 0.136 | 2.21 | 0.523 | 1.09 | 0.756 (inactive)
Cc1ccc(S[C@]2(C(=O)NCC(C)C)CC(=O)N(C3Cc4ccccc4C3)[C@@H]2c2ccc(CO)cc2I)cc1 | -0.258 | 0.27 | -0.199 | -1.13 | -0.615 | -1.02 | -0.244 | -1.38 | -0.463 | -0.063 (inactive)
[N-]=[N+]=Nc1ccccc1C[C@@]1(C(=O)O)N=C(c2ccc(OCCCO)cc2)O[C@@H]1c1ccccc1N=[N+]=[N-] | 2.68 | 1.25 | 0.968 | 0.963 | 0.46 | -0.606 | 0.125 | -0.817 | 1.44 | -5.43 (inactive)
C=C[C@H](C)[C@H](OC(=O)Nc1ccc(OC)cc1)c1ccc(OCCO)cc1 | -0.489 | -0.653 | 0.0457 | -0.909 | -0.617 | -0.0943 | 0.927 | -0.431 | -0.647 | -6.74 (inactive)
Cc1cccc([C@H]2C[C@H]3C(I)=C[C@@H]2C(=O)[C@]32CO2)c1 | 0.0509 | -0.479 | -0.446 | -0.775 | 0.573 | 0.437 | 0.33 | -0.118 | -0.412 | -0.303 (inactive)
CC1(C)C(=O)C(c2ccccc2)=C2CN3C(=O)N(CCc4ccccc4)C(=O)C3(Cc3ccc(F)cc3)C=C21 (stereo not given) | 1.47 | 0.324 | -0.104 | -0.402 | 0.0178 | -0.979 | -0.593 | -0.784 | 0.432 | 0.907 (inactive)
COC(=O)C(CC#Cc1ccc2c(c1)[C@]1(C(=O)N2)[C@H](C(=O)Nc2nc3ccccc3s2)[C@H]2C(=O)O[C@H](c3ccccc3)[C@H](c3ccccc3)N2[C@@H]1c1ccc(OCCO)cc1)C(=O)OC | 1.94 | 1.1 | 0.539 | 0.978 | 1.45 | 1.39 | -1.94 | 1.27 | 1.07 | -4.66 (inactive)
COCCOC(=O)N1C(=O)[C@@]2(c3cc(C#CCCO)ccc31)[C@H](C(N)=O)[C@H]1C(=O)O[C@H](c3ccccc3)[C@H](c3ccccc3)N1[C@@H]2c1ccc(OCCO)cc1 | 0.911 | 1.19 | 0.663 | 0.877 | 1.09 | 0.805 | -1.03 | 0.794 | 0.583 | -1.17 (inactive)
CCCCC=C[C@@H](NC(=O)c1ccccc1)c1ccccc1 | 0.249 | 1.18 | 1.43 | 0.987 | 0.527 | -0.79 | -0.584 | 0.4 | 0.68 | 0.965 (inactive)
Cc1ccc(F)cc1S(=O)(=O)N[C@@H]1CCN(Cc2cccc3[nH]ccc23)C1 | 0.134 | 0.179 | -0.271 | -0.383 | 1.26 | 0.932 | 0.443 | 0.69 | -0.227 | -0.0287 (inactive)
